According to PubChem BioAssay AID1159580 (chemical genetic matrix, 2015):
The campaign covered roughly 5,500 compounds. About 2,000 (36%) were called active. Inconclusive results (about 18%) are left out. Rule as the data show it: active = normalized growth mostly below about 0.91 (no sharp cut-off); inconclusive = no clear call, values can overlap the other calls; inactive = mostly above about 0.92. The list shows a part of the results.

Experiment: chemical genetic growth profiling, strain panel (AID 1159580);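 also: tested at 20 µM; growth read once vehicle control cultures reached saturation at 30 °C; 1 = growth at the plate median or of vehicle wells; lower values mean less growth of the strain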
Details: S. cerevisiae deletion strains, growth OD

Measured: normalized growth

O=C(O)c1cc(=O)c2ccccc2o1
inactive: locus YAL021C, strain ccr4, hits give low values 1.01 | locus YAL026C, strain drs2, hits give low values 0.984 | locus YAL030W, strain snc1, hits give low values 0.971 | locus YBL061C, strain skt5, hits give low values 0.974 | locus YBR009C, strain hhf1, hits give low values 0.989 | locus YBR023C, strain chs3, hits give low values 0.982 | locus YBR171W, strain sec66, hits give low values 0.965 | locus YBR231C, strain swc5, hits give low values 0.982 | locus YBR279W, strain paf1, hits give low values 0.981 | locus YCL011C, strain gbp2, hits give low values 0.988 | locus YCL016C, strain dcc1, hits give low values 0.995 | locus YCL061C, strain MRC1, hits give low values 0.979 | locus YCL069W, strain vba3, hits give low values 0.99 | locus YCR088W, strain abp1, hits give low values 0.973 | locus YDL005C, strain med2, hits give low values 0.967 | locus YDL040C, strain nat1, hits give low values 0.98 | locus YDR001C, strain nth1, hits give low values 0.972 | locus YDR069C, strain doa4, hits give low values 0.966 | locus YDR137W, strain rgp1, hits give low values 0.971 | locus YDR159W, strain sac3, hits give low values 1 | locus YDR195W, strain ref2 0.916 | locus YDR297W, strain sur2, hits give low values 0.983 | locus YDR334W, strain swr1, hits give low values 0.976 | locus YDR335W, strain msn5, hits give low values 0.986 | locus YDR392W, strain spt3, hits give low values 1.02 | locus YEL003W, strain gim4, hits give low values 0.983 | locus YEL037C, strain rad23, hits give low values 0.973 | locus YEL061C, strain CIN8 (second series), hits give low values 0.97 | locus YER015W, strain faa2, hits give low values 0.99 | locus YER016W, strain bim1, hits give low values 0.984 | locus YER111C, strain swi4, hits give low values 0.972 | locus YER155C, strain BEM2 (second series), hits give low values 0.936 | locus YFR010W, strain ubp6, hits give low values 0.976 | locus YGL167C, strain pmr1, hits give low values 0.973 | locus YGL173C, strain kem1, hits give low values 0.975 | locus YGL227W, strain vid30, hits give low values 0.968 | locus YGL240W, strain doc1, hits give low values 0.96 | locus YGL253W, strain hxk2, hits give low values 0.992 | locus YHR013C, strain ard1, hits give low values 0.978 | locus YHR027C, strain rpn1, hits give low values 0.977 | locus YHR030C, strain SLT2, hits give low values 1.03 | locus YHR079C, strain IRE1, hits give low values 1.02 | locus YHR142W, strain chs7, hits give low values 0.983 | locus YJL092W, strain hpr5, hits give low values 0.98 | locus YJL095W, strain BCK1 (second series), hits give low values 0.97 | locus YJL095W, strain BCK1, hits give low values 1.03 | locus YJL115W, strain asf1, hits give low values 0.979 | locus YJL129C, strain trk1, hits give low values 0.95 | locus YJL154C, strain vps35, hits give low values 0.952 | locus YJL164C, strain tpk1, hits give low values 0.98 | locus YJL166W, strain qcr8, hits give low values 0.97 | locus YJR066W, strain TOR1, hits give low values 0.956 | locus YKL160W, strain elf1, hits give low values 0.987 | locus YKR026C, strain gcn3, hits give low values 0.971 | locus YKR091W, strain srl3, hits give low values 0.972 | locus YLL001W, strain dnm1, hits give low values 0.957 | locus YLL026W, hits give low values 0.969 | locus YLL041C, strain sdh2, hits give low values 0.972 | locus YLR027C, strain aat2, hits give low values 0.979 | locus YLR113W, strain HOG1, hits give low values 1.05 | locus YLR221C, strain rsa3, hits give low values 1 | locus YLR258W, strain gsy2, hits give low values 0.985 | locus YLR262C, strain YPT6 (second series), hits give low values 0.986 | locus YLR320W, strain mms22, hits give low values 0.991 | locus YLR342W, strain FKS1, hits give low values 0.983 | locus YLR357W, strain rsc2, hits give low values 0.975 | locus YLR370C, strain arc18, hits give low values 0.974 | locus YLR384C, strain iki3, hits give low values 0.976 | locus YML120C, strain ndi1, hits give low values 0.958 | locus YMR058W, strain fet3, hits give low values 0.984 | locus YMR125W, strain sto1, hits give low values 0.95 | locus YMR129W, hits give low values 0.981 | locus YMR205C, strain PFK2, hits give low values 0.969 | locus YMR231W, strain pep5, hits give low values 0.949 | locus YNL071W, strain lat1, hits give low values 0.988 | locus YNL183C, strain NPR1, hits give low values 0.949 | locus YNL209W, strain ssb2, hits give low values 1.03 | locus YNL248C, strain rpa49, hits give low values 0.968 | locus YNL322C, strain KRE1 (second series), hits give low values 0.953 | locus YNR049C, strain mso1, hits give low values 0.982 | locus YOR001W, strain rrp6, hits give low values 0.983 | locus YOR070C, strain gyp1, hits give low values 0.985 | locus YOR080W, strain dia2, hits give low values 0.971 | locus YOR083W, strain WHI5, hits give low values 0.982 | locus YOR106W, strain vam3, hits give low values 0.972 | locus YOR231W, strain MKK1, hits give low values 1.07 | locus YOR265W, strain rbl2, hits give low values 0.976 | locus YOR270C, strain vph1, hits give low values 0.962 | locus YOR290C, strain snf2, hits give low values 1 | locus YPL051W, strain arl3, hits give low values 0.983 | locus YPL078C, strain atp4, hits give low values 0.975 | locus YPL106C, strain sse1, hits give low values 0.988 | locus YPL240C, strain hsp82, hits give low values 0.994 | locus YPL256C, strain CLN2, hits give low values 1.03
